Measurements published in ChEMBL document CHEMBL1157539, “Thousands of chemical starting points for antimalarial lead identification” (Nature, 2010).

Test system: Plasmodium falciparum
Experiment: GSK_TCMDC: Inhibition of Plasmodium falciparum 3D7 in whole red blood cells, using parasite LDH activity as an index of growth. Test compounds present at 2uM
Format: functional

Q: How did the Inhibition turn out when `Cc1ccc(O)cc1Nc1ccnc2cc(-c3csc(CN4CCN(C)CC4)n3)ccc12` was run?
A: 100%

Q: `CCOc1ccc(Nc2ccc3nonc3c2S(=O)(=O)Nc2ccc(OCC)cc2)cc1` was tested. Which Inhibition did it give?
A: 100%

Q: `Cc1cc(NCCCOc2ccc(Cl)cc2)nc(NCc2ccccc2)n1.Cl` was tested. Which Inhibition did it give?
A: 95%

Q: `CCCNCc1ccc(-c2ccc(CN(CCOC)C(=O)CC3CCCC3=O)cc2)nc1.O=C(O)C(F)(F)F` (stereo not given) was tested. Which Inhibition did it give?
A: 93%

Q: `O=C(NCCc1ccc(Cl)c(Cl)c1)C1CCCN(C(=O)c2ccc(O)c(-c3ccc(Cl)c(Cl)c3)c2)C1` (stereo not given) was tested. Which Inhibition did it give?
A: 96%

Q: Which Inhibition does the source give for `Cc1cccc2nc(-c3ccc(-c4ccc(CN5CCC(CO)CC5)cc4)s3)[nH]c12.O=C(O)C(F)(F)F` here?
A: 100%

Q: How did the Inhibition turn out when `Cc1cc(I)ccc1Nc1nc2nonc2nc1Nc1ccc(I)cc1C` was run?
A: 100%

Q: With `Cc1cc([N+](=O)[O-])ccc1N1CCN(CCCCNC(=O)c2ccc(NC(=O)c3ccc(Cl)cc3)cc2)CC1` as the molecule, how does the Inhibition read?
A: 92%

Q: Which Inhibition does the source give for `CC(C)(C)c1ccc2[nH]c(-c3ccc(/C=C/C(=O)NCc4ccc(Cl)c(Cl)c4)cc3)nc2c1` here?
A: 97%

Q: Which Inhibition does the source give for `CCCCCCNC(=O)C1Cc2c([nH]c3ccccc23)C2(CCN(CCc3ccccc3)CC2)N1` (stereo not given) here?
A: 96%

Q: With `COC(=O)C1(NC(=O)c2ccc(-n3nc(C)c(-c4ccccc4)c3N)cc2)CCCC1` as the molecule, how does the Inhibition read?
A: 96%

Q: Which Inhibition does the source give for `O=[N+]([O-])c1cccc(Nc2cncc(-c3ccc(CO)cc3)c2)c1` here?
A: 85%

Q: How did the Inhibition turn out when `CCNc1cc(CC)nc(Nc2ccc(C)cc2)n1` was run?
A: 100%

Q: Which Inhibition does the source give for `Cn1nc(C(F)(F)F)c(-c2ccc(Br)cc2)c1NC(=O)Nc1ccc(F)cc1F` here?
A: 99%

Q: With `CNC(=O)COC(=O)c1c2c(nc3ccccc13)C(=Cc1ccc3c(c1)OCO3)CCC2` as the molecule, how does the Inhibition read?
A: 83%

Q: How did the Inhibition turn out when `CCc1cc2c(=O)c(-c3nc(C)cs3)c([C@H](N)Cc3ccc(O)cc3)oc2cc1O.O=C(O)C(F)(F)F` was run?
A: 100%

Q: For `CC(C)c1ccc(NC(=O)NCC2CCCN(CCCCCNC(=O)/C=C/c3ccc(Cl)c(Cl)c3)C2)cc1` (stereo not given), which Inhibition is on record?
A: 98%

Q: With `CN1CCCc2ccc(NC(=O)C=Cc3ccc(-c4ccc(F)cc4F)o3)cc2C1.O=C(O)C(F)(F)F` as the molecule, how does the Inhibition read?
A: 98%

Q: `COc1ccc(-c2ccc(NC(=O)c3cccc(Cl)c3)cc2)cc1CN1CCC(O)CC1.O=C(O)C(F)(F)F` was tested. Which Inhibition did it give?
A: 100%

Q: Which Inhibition does the source give for `O=C(C1CCCCC1)N1CCOC(CCN2CCC(c3ccccc3)CC2)(c2ccc(Cl)c(Cl)c2)C1` (stereo not given) here?
A: 92%

Q: With `O=C(Nc1ccc(F)cc1)c1cnc(N2CCN(c3ccncc3)CC2)c(Cl)c1.O=C(O)C(F)(F)F` as the molecule, how does the Inhibition read?
A: 100%

Q: For `O=C(N[C@@H](Cc1ccccc1)C(=O)NC1CCCc2ccccc21)c1ccc(O)c(-c2cccc(C(F)(F)F)c2)c1` (stereo not given in full), which Inhibition is on record?
A: 91%

Q: Which Inhibition does the source give for `CCc1c[nH]c2c(N3CCCS3(=O)=O)cc(C(=O)N[C@@H](Cc3ccccc3)[C@H](O)CNC3CCCCC3)cc12.O=CO` here?
A: 99%

Q: For `Cc1cccc2nc(-c3cccc(-c4ccc(NC(=O)CC5NC(=O)c6ccccc65)cc4)c3)[nH]c12` (stereo not given), which Inhibition is on record?
A: 100%

Q: With `CC[C@H](C)CNC(=O)c1ccnc(-c2cccc(CN(C)C3CCN(C)CC3)c2)c1.O=C(O)C(F)(F)F` as the molecule, how does the Inhibition read?
A: 100%

Q: With `O=C(NC1CCN(Cc2ccc3c(c2)OCCO3)CC1)c1ccc(-c2cccc(C(F)(F)F)c2)s1.O=C(O)C(F)(F)F` as the molecule, how does the Inhibition read?
A: 100%

Q: How did the Inhibition turn out when `O=C(NCCCCN1CCC(c2ccc3ccccc3c2O)CC1)c1ccc(NC(=O)c2ccc(Cl)cc2)cc1` was run?
A: 100%

Q: With `O=C(Nc1ccccc1)Nc1ccc(-n2ccc(C(F)(F)F)n2)cc1` as the molecule, how does the Inhibition read?
A: 95%

Q: `O=C(Cn1nc(Br)nc1[N+](=O)[O-])NCC1CCCCC1` was tested. Which Inhibition did it give?
A: 96%

Q: Which Inhibition does the source give for `O=C(NCc1cccc(C(F)(F)F)c1)C(c1cc2ccccc2o1)N1CCN(C(c2ccccc2)c2ccccc2)CC1` (stereo not given) here?
A: 91%

Q: Which Inhibition does the source give for `COc1ccc2nccc([C@@H](O)CN3CCC(NC(=O)C(c4cc5ccccc5o4)N4CCC(Cc5ccccc5)CC4)CC3)c2c1` (stereo not given in full) here?
A: 100%

Q: Which Inhibition does the source give for `COc1ccccc1NC(=O)Nc1cccc(-c2ccc(-c3nc4cccc(C)c4[nH]3)s2)c1` here?
A: 100%

Q: With `O=C(/C=C/c1ccc(-c2nc3ccc(Cl)cc3[nH]2)cc1)NC1CCN(Cc2ccccc2)CC1` as the molecule, how does the Inhibition read?
A: 100%

Q: For `Cc1cccc(Nc2nc(C)cc(N3CCCN(CC4CCCCC4)CC3)n2)c1`, which Inhibition is on record?
A: 83%

Q: With `CCN(CC)CCCC(C)Nc1ccnc2ccc(-c3ccccc3)cc12` (stereo not given) as the molecule, how does the Inhibition read?
A: 98%

Q: `Br.CC1(C)N=C(N)N=C(N)N1OCc1cccc(C#N)c1` was tested. Which Inhibition did it give?
A: 94%

Q: Which Inhibition does the source give for `COc1ccc2c(O)c(C3CCC(c4ccc(Cl)cc4)CC3)c(C)nc2c1` (stereo not given) here?
A: 97%

Q: For `O=C(NCC1CCC(CNCCc2ccccc2)CC1)Nc1ccc(Cl)c(Cl)c1` (stereo not given), which Inhibition is on record?
A: 96%

Q: How did the Inhibition turn out when `CC1(C)N=C(N)N=C(N)N1OCCCc1ccccc1.Cl` was run?
A: 96%

Q: For `Fc1ccc2[nH]c(-c3cccc(-c4cccc(CNCC5CCCO5)c4)c3)nc2c1.O=C(O)C(F)(F)F` (stereo not given), which Inhibition is on record?
A: 99%
